Compound activity: PubChem BioAssay, National Center for Advancing Translational Sciences (NCATS)
An excerpt weighted towards active compounds, which were near 18% of everything screened.
LDHA inh = LDHA (human) enzyme inhibition. purified LDHA, NADH/diaphorase-resazurin fluorescence; stronger effect = lower value. activity change, % (values are at about 110 or 230 µM). actives 0.15% (n = 480,000); in the data active = activity change below about -30%; inconclusive = mostly about -25% to -30%;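 note: plate controls were DMSO wells for no effect and wells without enzyme for full effect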
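Human LDH5 at 2 nM final in Tris HCl pH 7.4 with 0.06 mM NADH and 0.2 mM pyruvate, reacted 5 minutes at room temperature. Remaining NADH coupled via diaphorase/resazurin; resorufin fluorescence read at 0 and 20 minutes, normalized to enzyme-free and DMSO wells.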
RORgamma inh = ROR gamma (mouse) transcription inhibition. P51450. Drosophila S2 Gal4-RORgamma UAS-luciferase reporter, 20 h. Potency, µM (top dose mostly 53.6 µM), for the others: at the top dose activity change, negative = inhibition, most hits filed as inhibitors. actives 5.4% (n = 310,000); note: potency is the fitted concentration of half-maximal effect; nearly all actives have a fitted effect of over 60% in size
Target sequence (P51450 whole entry, looked up, the tested form may be a part): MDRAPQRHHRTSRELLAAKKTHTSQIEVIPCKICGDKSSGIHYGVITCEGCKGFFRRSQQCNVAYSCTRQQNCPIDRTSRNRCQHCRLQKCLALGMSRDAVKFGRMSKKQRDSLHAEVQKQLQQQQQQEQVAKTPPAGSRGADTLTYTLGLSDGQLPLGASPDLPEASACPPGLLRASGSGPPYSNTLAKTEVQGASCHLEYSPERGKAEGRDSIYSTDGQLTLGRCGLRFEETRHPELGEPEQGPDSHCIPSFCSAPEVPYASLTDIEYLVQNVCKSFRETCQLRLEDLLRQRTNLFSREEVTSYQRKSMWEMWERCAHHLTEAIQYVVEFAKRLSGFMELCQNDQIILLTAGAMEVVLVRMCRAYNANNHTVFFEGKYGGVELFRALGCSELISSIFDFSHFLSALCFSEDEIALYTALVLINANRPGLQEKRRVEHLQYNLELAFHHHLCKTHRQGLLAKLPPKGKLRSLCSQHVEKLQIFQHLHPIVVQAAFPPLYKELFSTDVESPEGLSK
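Schneider cells (Drosophila), stable Gal4 DBD–ROR gamma + UAS-luc; 1 hr cmpd preincubation; Cu2+ induction 700 uM final; 20 hr ambient; luminescence.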
VP16 counter = Gal4-VP16 reporter inhibition counter-screen. Drosophila S2 Gal4-VP16 UAS-luciferase, luminescence, 20 h. Potency, µM (doses to about 53.6 µM), inactives show at the highest dose activity, negative = inhibition, actives largely listed as inhibitors. actives 3.5% (n = 310,000);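 note: Gal4-VP16 expression switched on by copper sulfate through the metallothionein promoter; potency is the fitted concentration of half-maximal effect; nearly all actives have a fitted effect of over 50% in size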
IL1B secr inh = inflammasome signaling inhibition, IL-1 beta readout | THP-1 LPS/ATP IL-1B secretion, AlphaLISA, 16 h; stronger effect = lower value | activity change, % at 57.5 µM | actives 4.7% (n = 360,000) | AID 743279; in the data active = activity change below about -50%; inconclusive = mostly about -30% to -49%
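Secreted IL-1B measured by AlphaLISA bead assay after 16 h compound exposure of THP-1 cells; compounds (final up to 57.5 uM) added 1 h before LPS (250 ng/mL) and ATP (1.25 mM) stimulation; lower signal means less secretion.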
TDP1 cell CPT = growth inhibition of DT40 Tdp1-/-;hTDP1 cells with camptothecin (screen for TDP1 inhibitors); actives 12% (n = 420,000); chicken DT40 Tdp1-/-;hTDP1 cells + 20 nM CPT, ATP luminescence, 48 h; Potency, µM (highest dose often 46.2 µM), without a hit: at the top dose activity change, negative = growth inhibition, hits mostly inhibitors; note: potency is the fitted concentration of half-maximal effect; nearly all actives have a fitted effect of over 55% in size
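Chicken DT40 Tdp1-/- cells complemented with human TDP1, 400 cells/well, exposed to compounds plus 20 nM camptothecin for at least 48 h at 37 C; viability read as ATP content by CellTiter-Glo luminescence.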
DT40 TDP1 no CPT = qHTS for Inhibitors of human tyrosyl-DNA phosphodiesterase 1 (TDP1): qHTS in cells in absence of CPT; DT40 Tdp1-/- hTDP1 cells, no CPT, ATP luminescence, 48 h; AID 686978, 2013; actives 15% (n = 420,000); Potency, µM (top dose mostly 46.2 µM), without a hit: top-dose activity change, negative = growth inhibition, hits mostly inhibitors; note: potency is the fitted concentration of half-maximal effect; nearly all actives have a fitted effect of over 55% in size
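DT40 Tdp1-/-;hTDP1 cells, no CPT (DMSO vehicle only), 400 cells/well; compounds pin-transferred; ≥48 hr, 37 °C; CellTiter-Glo 30 min RT dark, luminescence read.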
An asterisk follows results filed as active. Unless noted, calls come from the whole dose curve; as a rule, active = well fitted curve in the direction sought with a large enough effect; inconclusive = small, poorly fitted or top-dose-only effect, or another doubt; inactive = no such curve, though single readings can be large; an effect the other way counts as inactive or inconclusive. Unless noted, % is set by controls: 0 for no effect and ±100 for the full control effect.

What do the screens show for `COc1ccc2[nH]c3c4c(ccc3c2c1)C(=O)C=CC4=O`?
LDHA inh: 7.7; RORgamma inh: 6.31µM*; VP16 counter: 8.91µM*; IL1B secr inh: -76.5*; TDP1 cell CPT: 0.231µM*; DT40 TDP1 no CPT: 0.259µM*

Results for COc1ccccc1S(=O)Cc1ccc(C(=O)NCc2ccccc2Cl)o1 (stereo unspecified) ?
LDHA inh: -0.2; RORgamma inh: -0.9%; VP16 counter: 5.0%; IL1B secr inh: -26.0; TDP1 cell CPT: 16.4µM*; DT40 TDP1 no CPT: inconclusive

What do the screens show for `CCCn1nc(C(=O)Nc2ccc(S(=O)(=O)NC)cc2)c2ccccc2c1=O`?
LDHA inh: 2.8

Results for COc1cc(CCC(=O)Nc2sccc2C#N)cc(OC)c1OC ?
LDHA inh: -1.9; RORgamma inh: inconclusive; VP16 counter: 12.1%; IL1B secr inh: 31.7; TDP1 cell CPT: inconclusive; DT40 TDP1 no CPT: inconclusive

Results for CCC(NC(=O)C1CC1)c1ccc(C)cc1 (stereo unspecified) ?
LDHA inh: 4.3

What do the screens show for `CC(C)c1nc2ccc(C(=O)NCCCN3CCN(c4ccccc4F)CC3)cc2o1`?
LDHA inh: 0.4; TDP1 cell CPT: inconclusive; DT40 TDP1 no CPT: inconclusive

How did O=C(c1cc2nc(-c3ccco3)cc(C(F)(F)F)n2n1)N1CCN(c2ccccn2)CC1 do in these assays?
LDHA inh: -0.5; RORgamma inh: 14.3%; VP16 counter: -7.1%; IL1B secr inh: -11.4; TDP1 cell CPT: 25.9µM*; DT40 TDP1 no CPT: 13µM*

How did Cc1ccc2c(=O)[nH]c(Nc3nc(C)cc(-c4ccccc4)n3)nc2c1 do in these assays?
LDHA inh: -0.6; RORgamma inh: 0.6%; VP16 counter: -13.1%; IL1B secr inh: -20.6; TDP1 cell CPT: 10.3µM*; DT40 TDP1 no CPT: 11.6µM*

Results for COc1ccc(-c2ccc(CN3C(C(C)C)C(=O)N(Cc4cn(Cc5ccco5)nn4)CCS3(=O)=O)cc2)cc1OC (stereo unspecified) ?
LDHA inh: -3.7; IL1B secr inh: 12.0; TDP1 cell CPT: inconclusive; DT40 TDP1 no CPT: inconclusive

How did COc1cccc(C(=O)Nc2c(NC3CCCC3)c3ccccc3oc2=O)c1 do in these assays?
LDHA inh: 5.0

Results for CN(C)CC(=O)N1c2ccccc2Sc2ccc(Cl)cc21 ?
LDHA inh: -9.5; RORgamma inh: -0.6%; VP16 counter: -11.8%; IL1B secr inh: -11.6; TDP1 cell CPT: -19.9%; DT40 TDP1 no CPT: -14.5%

What do the screens show for `CCOC(=O)Nc1nnc(-c2cccc(OC)c2)s1`?
LDHA inh: -3.7; RORgamma inh: 24.3%; VP16 counter: 17.0%; IL1B secr inh: -7.3; TDP1 cell CPT: -25.5%; DT40 TDP1 no CPT: -24.1%

How did O=C(O)CCOc1ccc(Br)cc1 do in these assays?
LDHA inh: -1.3

How did CC1CCc2c(sc(Nc3nc4c(F)cccc4s3)c2C(N)=O)C1 (stereo unspecified) do in these assays?
LDHA inh: -7.8; RORgamma inh: 5.62µM*; VP16 counter: 5.01µM*; IL1B secr inh: -78.5*; TDP1 cell CPT: inconclusive; DT40 TDP1 no CPT: 16.4µM*

How did CN(C1=NS(=O)(=O)c2ccccc21)c1ccc(OC(=O)c2ccccc2)cc1 do in these assays?
LDHA inh: -4.2; RORgamma inh: -9.5%; VP16 counter: -3.6%; IL1B secr inh: -13.7; TDP1 cell CPT: 0.5%; DT40 TDP1 no CPT: inconclusive

How did COc1cccc(Nc2nc(C)nc3c2oc2ccccc23)c1 do in these assays?
LDHA inh: 1.5; RORgamma inh: 7.7%; VP16 counter: -5.5%; IL1B secr inh: -6.1; TDP1 cell CPT: inconclusive; DT40 TDP1 no CPT: 20.6µM*

Results for S=C1NCN(C2CCCCC2)CN1CCc1ccccc1 ?
LDHA inh: -5.2; RORgamma inh: 2.82µM*; VP16 counter: 3.98µM*; IL1B secr inh: 11.6; TDP1 cell CPT: inconclusive; DT40 TDP1 no CPT: inconclusive

What do the screens show for `CCOC(=O)CSc1nc(C)c(C(C)=O)cc1C(N)=O`?
LDHA inh: -1.4; RORgamma inh: 4.2%; VP16 counter: 1.6%; IL1B secr inh: -57.3*; TDP1 cell CPT: 4.5%; DT40 TDP1 no CPT: -10.8%

Results for CC(=O)c1cccc(NC(=O)C2Cc3c(-c4ccccc4)ccnc3O2)c1 (stereo unspecified) ?
LDHA inh: -4.8; IL1B secr inh: -18.2; TDP1 cell CPT: 20.6µM*; DT40 TDP1 no CPT: 13µM*

Results for CN1C(=S)SC(C)(C)C1N(O)C=C1C=CC(=O)C=C1 (stereo unspecified) ?
LDHA inh: 3.9

How did Cc1ccc(-c2csc(NC(=O)CSc3nc4ccccc4c(=O)n3CCCN(C)C)n2)cc1 do in these assays?
LDHA inh: 1.4; RORgamma inh: inconclusive; VP16 counter: inconclusive; IL1B secr inh: -96.6*; TDP1 cell CPT: 10.3µM*; DT40 TDP1 no CPT: 14.6µM*

How did O=C(CCc1c[nH]c2ccccc12)Nc1ccc(F)c(Cl)c1 do in these assays?
LDHA inh: -0.5

Results for CCOC(=O)CSc1nc2sc3c(c2c(=O)n1-c1ccc(C)cc1)CCN(C)C3 ?
LDHA inh: 0.9; RORgamma inh: -0.4%; VP16 counter: 1.4%; IL1B secr inh: 38.7; TDP1 cell CPT: inconclusive; DT40 TDP1 no CPT: -15.2%

What do the screens show for `COCCn1c(SCc2nc(-c3ccc(C)cc3)no2)nc2ccsc2c1=O`?
LDHA inh: 5.1

What do the screens show for `Cc1cccc(C)c1OCC(O)CNC(C)c1ccccc1` (stereo unspecified)?
LDHA inh: -2.8; RORgamma inh: -2.7%; VP16 counter: -2.8%; IL1B secr inh: inconclusive; TDP1 cell CPT: 3.66µM*; DT40 TDP1 no CPT: 5.17µM*

Results for O=C(O)c1cccc2[nH]ccc12 ?
LDHA inh: -8.4

How did OCCNC(=S)Nc1ccc(Oc2ccccc2)cc1 do in these assays?
LDHA inh: -3.9; RORgamma inh: -25.8%; VP16 counter: 20.8%; IL1B secr inh: 11.1; TDP1 cell CPT: -11.1%; DT40 TDP1 no CPT: 1.2%

Results for CCOC(=O)N1CCN(Cc2cc(=O)oc3cc(O)c(Cl)cc23)CC1 ?
LDHA inh: 0.1

How did Cc1cc(C)nc(NS(=O)(=O)c2ccc(NC(=O)c3ccc(S(=O)(=O)N4CC(C)OC(C)C4)cc3)cc2)n1 (stereo unspecified) do in these assays?
LDHA inh: -6.0; RORgamma inh: 24.7%; VP16 counter: inconclusive; IL1B secr inh: 13.7; TDP1 cell CPT: -6.2%; DT40 TDP1 no CPT: -26.1%

Results for Cc1ccc(S(=O)(=O)N2CCN(C(=O)C3CC(=O)Nc4cc(F)ccc43)CC2)c(C)c1 (stereo unspecified) ?
LDHA inh: 4.8

What do the screens show for `N#CC1=C(SCc2ccc(Br)cc2)NC(=O)C(C#N)C12CCCCC2` (stereo unspecified)?
LDHA inh: -2.2
